A selection: hits, their analogues and other compounds. The true share with any hit is near 11%.
SW480 rerep: induces DNA re-replication in SW480 colon adenocarcinoma cells | AID 624297 | Potency, µM (titrated, usually from 46.1 µM), for the others: at the highest dose re-replication activation, usual class: activators | SW480 DNA re-replication, Hoechst DNA content imaging, 48 h | 1.8% of 340,000 active; note: potency is the fitted concentration of half-maximal effect; % of control where 0% means no effect; nearly all actives have a fitted effect of over 55% in size
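Compounds, transferred as 23 nL by pin tool, were incubated with cells for 48 hr; DNA content per nucleus was then quantified by Hoechst staining and fluorescence plate imaging.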
RORgamma inh: inhibitors of mouse ROR gamma transcriptional activity; P51450; Drosophila S2 Gal4-RORgamma UAS-luciferase reporter, 20 h; Potency, µM (titrated, usually from 53.6 µM), inactives show at the highest dose activity change, negative = inhibition, actives largely listed as inhibitors; 5.4% of 310,000 active; AID 2551; note: potency is the fitted concentration of half-maximal effect; % is set by controls: 0 for no effect and ±100 for the full control effect; nearly all actives have a fitted effect of over 60% in size
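Luciferase reporter read in Schneider cells carrying Gal4-RORγ (mouse) and UAS-Photinus luciferase; cells given compound 1 h before 700 uM copper sulfate induction, then incubated 20 h at ambient temperature.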
MCF10A rereplic: DNA re-replication induction in MCF 10a cells; AID 624296; 2.9% of 350,000 active; Potency, µM (series often up to 46.1 µM), for the others: top-dose activity, positive = re-replication, most hits filed as activators; MCF 10A DNA re-replication, Hoechst nuclear intensity, 48 h; note: potency is the fitted concentration of half-maximal effect; % of control where 0% means no effect; nearly all actives have a fitted effect of over 50% in size
VP16 counter: inhibits Gal4-VP16 luciferase reporter, ROR gamma counter-screen; Drosophila S2 Gal4-VP16 UAS-luciferase, luminescence, 20 h; Potency, µM (doses to about 53.6 µM), without a hit: at the top dose activity, negative = inhibition, usual class: inhibitors; 3.5% of 310,000 active; AID 2546;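 note: Gal4-VP16 expression switched on by copper sulfate through the metallothionein promoter; potency is the fitted concentration of half-maximal effect; % is set by controls: 0 for no effect and ±100 for the full control effect; nearly all actives have a fitted effect of over 50% in size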
IL-1B inflam inh: inhibitors of inflammasome signaling (IL-1 beta secretion); AID 743279; THP-1 LPS/ATP IL-1B secretion, AlphaLISA, 16 h; hits give low values; 4.7% of 360,000 active; activity change, % at 57.5 µM; in the data active = activity change below about -50%; inconclusive = mostly about -30% to -49%; note: % is set by controls: 0 for no effect and ±100 for the full control effect
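Secreted IL-1B measured by AlphaLISA bead assay after 16 h compound exposure of THP-1 cells; compounds (final up to 57.5 uM) added 1 h before LPS (250 ng/mL) and ATP (1.25 mM) stimulation; lower signal means less secretion.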
* hit, by the source's call; ? = inconclusive; . = no result shown; [ ] = remark or other dose. Unless noted, calls come from the whole dose curve; as a rule, active = well fitted curve in the direction sought with a large enough effect; inconclusive = small, poorly fitted or top-dose-only effect, or another doubt; inactive = no such curve, though single readings can be large; an effect the other way counts as inactive or inconclusive.

SMILES | SW480 rerep | RORgamma inh | MCF10A rereplic | VP16 counter | IL-1B inflam inh
Cc1cccc(COC[C@H](CC(C)C)N2CCN(C(=O)c3ccc(C(C)(C)C)cc3)CCC2=O)c1 | . | . | . | . | -70*
O=C(CCc1ccccc1)Nc1ccc2c(c1)OCCO2 | -1% | -15% | -3% | -23% | 6
Cc1ccc(C2=NC(C(F)(F)F)(C(F)(F)F)c3c(n(-c4ccc(F)cc4)c(=O)[nH]c3=O)N2)cc1 | ? | ? | ? | -12% | 36
CCn1c(-c2nn(C)c(C)c2Cl)n[nH]c1=S | -1% | ? | 3% | ? | 7
CCOC(=O)Nc1ccc2c(CNC(C)c3ccccc3OC)cc(=O)oc2c1 (centres undefined) | 24% | -9% | 18µM* | -14% | -7
O=C1NC[C@H](CCCCN2C[C@H](Cc3ccccc3)N(CC3CCCCC3)C(=O)C2=O)N(CC2CCCCC2)C1=O | . | . | . | . | -77*
CN(Cc1cc([N+](=O)[O-])c2cccnc2c1O)C1CCCCC1 | . | 4µM* | . | ? | .
CC(=O)N(Cc1nc2sc(C)c(C)c2c(=O)[nH]1)C1CCCC1 | 1% | 10µM* | -2% | ? | 29
Oc1ccc(/C=N/Nc2cc(N3CCCC3)nc(N3CCCC3)n2)cc1 | -7% | 3% | -7% | -26% | -101*
Cc1cccc(Nc2nc(N3CCN(C)CC3)nc(N)c2[N+](=O)[O-])c1 | -36% | 12% | -58% | ? | -70*
CCOC(=O)C1CCN(C(=O)c2cccs2)CC1 | 4% | 5% | -4% | -6% | 29

High-throughput results deposited in PubChem BioAssay by National Center for Advancing Translational Sciences (NCATS).
